Compound activity as filed in PubChem.
In the library only some 1.2% were active in any assay of this set; here they are far more common.
Avidin bead fluor: compound fluoresces at 488/530 nm on avidin beads | compound fluorescence 488/530 nm, flow cytometry; stronger effect = higher value | fluorescence (KMESF) at 10 µM | 0.38% of 220,000 active | AID 1775; in the data active = fluorescence above about 47
RGS8-Gao: regulators of human RGS8-Galphao interaction | multiplexed bead flow cytometry, RGS8-Galphao binding; actives lie on both sides | AID 1423 | response (percent of control binding), % at 10 µM | 0.34% of 220,000 active | P09471; in the data active = response below about 60% or above about 140%; inactive = in between;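 note: Galphao activated as the GDP aluminium fluoride complex binding bead-coupled RGS8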
Target sequence (P09471 whole entry, looked up): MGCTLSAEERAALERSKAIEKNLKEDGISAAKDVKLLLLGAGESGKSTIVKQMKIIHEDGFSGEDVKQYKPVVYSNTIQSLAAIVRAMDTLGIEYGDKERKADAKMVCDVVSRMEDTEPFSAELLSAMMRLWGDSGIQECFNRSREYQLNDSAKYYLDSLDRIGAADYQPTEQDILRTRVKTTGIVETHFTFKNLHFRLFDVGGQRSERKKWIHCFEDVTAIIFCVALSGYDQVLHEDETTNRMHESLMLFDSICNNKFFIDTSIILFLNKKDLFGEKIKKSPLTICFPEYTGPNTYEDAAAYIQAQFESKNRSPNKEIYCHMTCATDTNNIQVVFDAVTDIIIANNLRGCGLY
RGS7-Gao: modulates binding of RGS7 to human Galphao; Multiplexed bead flow cytometry; actives lie on both sides; 0.35% of 220,000 active; binding response (% of control), % at 10 µM; in the data active = binding response below about 49% or above about 150%; inconclusive = no clear call, values can overlap the other calls; inactive = in between;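 note: fluorescent Galphao held in activated GDP-AlF4 state binding bead-coupled RGS7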
RGS4-Gao reg: human RGS4-Galphao interaction regulation | P09471 | Multiplexed bead flow cytometry, RGS4-Galphao binding; actives lie on both sides | binding response (% of control), % at 10 µM | 0.33% of 220,000 active; in the data active = binding response below about 49% or above about 150%; inactive = in between;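 note: fluorescent Galphao activated with aluminum fluoride binding bead-coupled RGS4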
GSH bead fluor: GSH bead compound fluorescence profile; GSH beads flow cytometry, compound fluorescence 488/530 nm; stronger effect = higher value; fluorescence (KMESF) at 10 µM; 0.25% of 190,000 active; in the data active = fluorescence above about 89;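 note: glutathione beads carrying GST-tagged Bcl family fusion proteins plus one bare bead set; values are compound well signal with DMSO vehicle wells as background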
RGS16-Gao HTS: regulators of human RGS16-Galphao interaction | O15492+P09471 | bead-based flow cytometry RGS16-Galphao binding, fluorescence; actives lie on both sides | binding response (% of control), % at 10 µM | 0.38% of 220,000 active | AID 1441;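 note: Galphao activated by GDP with aluminum fluoride before binding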
Target sequence (O15492 whole entry, looked up): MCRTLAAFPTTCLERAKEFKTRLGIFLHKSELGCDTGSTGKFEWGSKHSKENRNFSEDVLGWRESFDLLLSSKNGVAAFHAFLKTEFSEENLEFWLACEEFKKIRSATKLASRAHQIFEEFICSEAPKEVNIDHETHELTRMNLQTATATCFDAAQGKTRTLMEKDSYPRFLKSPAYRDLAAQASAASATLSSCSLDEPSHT
Target sequence (P09471 whole entry, looked up): as the sequence (P09471 whole entry, looked up) above
RGS4-Gao HTS: RGS4-Galphao interaction regulator (human); shares compounds with RGS16-Gao HTS; multiplexed bead flow cytometry, RGS–Galpha-o binding; RGS4–Galpha-o binding response, % at 10 µM; 99% of 1,600 active; AID 1504;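 note: fluorescently labeled Galpha-o bound to GDP with aluminium fluoride binding biotinylated RGS beads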
Avidin counter: counter-screen: compounds disrupting biotin binding to avidin beads; AID 1783; shares compounds with RGS16-Gao HTS; streptavidin beads, fluorescein-biotin binding, flow cytometry; 1,700 tested, under 10 active; inhibition, % at 10 µM;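 active = inhibition above 50%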;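 note: median green fluorescence of gated singlet beads compared with DMSO control wells; 0% = DMSO wells and 100% = complete loss of bead fluorescence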
RGS8-Gao confirm: confirmation of regulators of human RGS8-Galphao interaction; binding response (% of control), % at 10 µM; AID 1836; shares compounds with RGS16-Gao HTS; 3% of 1,700 active; bead-based flow cytometry RGS8-Galphao binding, fluorescence; actives lie on both sides; in the data active = binding response below about 72% or above about 130%; inactive = in between;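 note: Galphao activated as GDP AlF4 complex before binding bead RGS8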
RGS7-Gao confirm: confirmation of regulators of human RGS7-Galphao interaction; shares compounds with RGS16-Gao HTS; bead-based flow cytometry RGS7-Galphao binding; actives lie on both sides; 7.8% of 1,700 active; response (percent of control binding), % at 10 µM; AID 1837; in the data active = response below about 75% or above about 130%; inactive = in between;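 note: fluorescent Galphao activated with GDP and aluminum fluoride binding bead-coupled RGS7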
RGS16-Gao conf: RGS16-Galphao interaction regulation, single point confirmation. shares compounds with RGS16-Gao HTS. bead-based flow cytometry, RGS16-Galphao binding; actives lie on both sides. response (% of control binding), % at 10 µM. 4% of 1,700 active. AID 1838; in the data active = response below about 74% or above about 130%; inactive = in between;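 note: Galphao activated as the GDP aluminium fluoride complex binding bead-coupled RGS16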
RGS4-Gao confirm: RGS4-Galphao interaction regulation, single point confirmation; binding response (% of control), % at 10 µM; AID 1840; shares compounds with RGS16-Gao HTS; 4% of 1,700 active; RGS4-Galphao binding, multiplexed bead flow cytometry; actives lie on both sides; in the data active = binding response below about 74% or above about 130%; inactive = in between
RGS19-Gao conf: confirmation of regulators of human RGS19-Galphao interaction; AID 1841; response (percent of control binding), % at 10 µM; bead-based flow cytometry RGS19-Galphao binding; actives lie on both sides; 5% of 1,700 active; shares compounds with RGS16-Gao HTS; in the data active = response below about 50% or above about 160%; inactive = in between;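 note: 100% = no compound control and 0% = blank background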
* = called active by the depositor; [ ] = remark or other dose. Unless noted, the rule behind the calls is not given here.

Screening CC(CN1CCCCC1)C(=O)NNC(=O)C12CC3CC(CC(C3)C1)C2 (centres undefined) returned Avidin bead fluor 24, RGS8-Gao 102.0, RGS7-Gao 104.8, RGS4-Gao reg 103.2, GSH bead fluor 21 and RGS16-Gao HTS 102.7.
For O=C1CCCc2ccccc2N1Cc1ccc(F)cc1 the results were Avidin bead fluor 40, RGS8-Gao 102.7, RGS7-Gao 169.9*[activator], RGS4-Gao reg 111.4, GSH bead fluor 14, RGS16-Gao HTS 103.5, RGS4-Gao HTS 111.4*, Avidin counter -0.1, RGS8-Gao confirm 101.9, RGS7-Gao confirm 103.5, RGS16-Gao conf 107.0, RGS4-Gao confirm 103.8 and RGS19-Gao conf 95.2.
For COc1cccc(/C=N/NC(=O)c2ccc(=O)n(C)c2)c1OC the results were Avidin bead fluor 12, RGS8-Gao 102.9, RGS7-Gao 105.1, RGS4-Gao reg 102.2, GSH bead fluor 11 and RGS16-Gao HTS 101.0.
Screening Cc1cc2cc(CCNC(=O)c3cccc([N+](=O)[O-])c3)c(=O)[nH]c2cc1C returned Avidin bead fluor 0, RGS8-Gao 61.2, RGS7-Gao 36.5*, RGS4-Gao reg 35.3*, GSH bead fluor 10, RGS16-Gao HTS 37.4, Avidin counter 0.5, RGS8-Gao confirm 100.2, RGS7-Gao confirm 100.1, RGS16-Gao conf 99.7, RGS4-Gao confirm 99.0 and RGS19-Gao conf 104.2.
Screening O=C(O)C1Cc2[nH]cnc2C(c2ccccc2O)N1 (centres undefined) returned Avidin bead fluor 6, RGS8-Gao 99.8, RGS7-Gao 105.2, RGS4-Gao reg 101.6, GSH bead fluor 9 and RGS16-Gao HTS 102.4.
COC(=O)CNC(c1ccccc1)c1cc(Br)ccc1NC(C)=O (centres undefined) was read as Avidin bead fluor 6, RGS8-Gao 73.1, RGS7-Gao 78.9, RGS4-Gao reg 93.9, GSH bead fluor 18, RGS16-Gao HTS 102.3, Avidin counter 0.9, RGS8-Gao confirm 101.8, RGS7-Gao confirm 102.5, RGS16-Gao conf 98.3, RGS4-Gao confirm 102.6 and RGS19-Gao conf 105.6.
CS(=O)(=O)N(CCc1ccccc1)CC(=O)NCc1ccc2c(c1)OCO2 was read as Avidin bead fluor 0, RGS8-Gao 13.6*, RGS7-Gao 12.8*, RGS4-Gao reg 11.1*, GSH bead fluor 42, RGS16-Gao HTS 3.7*, Avidin counter -0.2, RGS8-Gao confirm 92.9, RGS7-Gao confirm 88.3, RGS16-Gao conf 89.6, RGS4-Gao confirm 89.8 and RGS19-Gao conf 90.2.
O[C@@H]1C2CCCC1[C@]1(O)CCCCC1C2 (some centres undefined) was read as Avidin bead fluor 11, RGS8-Gao 101.6, RGS7-Gao 101.1, RGS4-Gao reg 101.6, GSH bead fluor 33 and RGS16-Gao HTS 112.7.
CCCNC(=O)c1ccc(CN2CCc3ccccc3C2)cc1 was read as Avidin bead fluor 1, RGS8-Gao 34.0*, RGS7-Gao 21.8*, RGS4-Gao reg 16.2*, GSH bead fluor 15, RGS16-Gao HTS 21.2*, Avidin counter -0.4, RGS8-Gao confirm 98.5, RGS7-Gao confirm 100.4, RGS16-Gao conf 99.7, RGS4-Gao confirm 97.6 and RGS19-Gao conf 102.2.
For Cc1ccc(C(=O)NCCCn2ccnc2)cc1[N+](=O)[O-] the results were Avidin bead fluor 10, RGS8-Gao 103.4, RGS7-Gao 104.2, RGS4-Gao reg 98.0, GSH bead fluor 9 and RGS16-Gao HTS 102.5.
For Oc1ccccc1Nc1nc(NCC2CCCO2)c2ccccc2n1 (centres undefined) the results were Avidin bead fluor 3, RGS8-Gao 98.7, RGS7-Gao 41.0*, RGS4-Gao reg 95.6, GSH bead fluor 21, RGS16-Gao HTS 89.5, RGS4-Gao HTS 95.6*, Avidin counter 1.7, RGS8-Gao confirm 100.4, RGS7-Gao confirm 104.5, RGS16-Gao conf 103.1, RGS4-Gao confirm 101.1 and RGS19-Gao conf 104.3.
COc1cccc(-n2c(C)nc3cc(C(=O)O)ccc32)c1 was read as Avidin bead fluor 54*, RGS8-Gao 129.1, RGS7-Gao 159.7*[activator], RGS4-Gao reg 157.9*[activator], GSH bead fluor 28, Avidin counter -0.7, RGS8-Gao confirm 103.3, RGS7-Gao confirm 110.3, RGS16-Gao conf 106.7, RGS4-Gao confirm 106.4 and RGS19-Gao conf 108.4.
For Cn1ncc([N+](=O)[O-])c1C(=O)Nc1ccc(-c2nc3ccccc3[nH]2)cc1 the results were GSH bead fluor 13, Avidin counter 0.0, RGS8-Gao confirm 104.5, RGS7-Gao confirm 107.5, RGS16-Gao conf 101.0, RGS4-Gao confirm 103.6 and RGS19-Gao conf 101.1.
For CC1(C)CC(=O)C=C(NNC(=O)c2ccccc2)C1 the results were Avidin bead fluor -2, RGS8-Gao 13.7*, RGS7-Gao 9.9*, RGS4-Gao reg 4.6*, GSH bead fluor 21, RGS16-Gao HTS 8.0*, Avidin counter -0.9, RGS8-Gao confirm 102.7, RGS7-Gao confirm 103.5, RGS16-Gao conf 103.0, RGS4-Gao confirm 103.0 and RGS19-Gao conf 95.6.
For O=C(CCC(=O)N(CC(=O)NC1CCCCC1)Cc1cccs1)Nc1ccccn1 the results were Avidin bead fluor 9, RGS8-Gao 87.3, RGS7-Gao 82.8, RGS4-Gao reg 92.9, GSH bead fluor 12 and RGS16-Gao HTS 101.2.
Screening CC(=O)Nc1ccc(C(F)(F)F)cc1Cl returned Avidin bead fluor 6, RGS8-Gao 98.9, RGS7-Gao inconclusive, RGS4-Gao reg 97.5 and RGS16-Gao HTS 100.2.
COc1nc(N)c(S(=O)(=O)c2ccccc2)cc1C#N was read as Avidin bead fluor 8, RGS8-Gao 145.0*[activator], RGS7-Gao 117.2, RGS4-Gao reg 124.0, GSH bead fluor 49, RGS16-Gao HTS 407.4, RGS4-Gao HTS 124.0*, Avidin counter -1.4, RGS8-Gao confirm 102.9, RGS7-Gao confirm 97.7, RGS16-Gao conf 107.7, RGS4-Gao confirm 100.0 and RGS19-Gao conf 118.4.
